Several values for one entry are separate records, joined by “and”; a condition that tells them apart may be missing. Identical values can stand only once. Records with an inconclusive call do not appear. The source holds several records for some structures; these can differ, active in one and inactive in another. Activity calls are given as the source filed them. Rule for the calls, unless noted: active = hit-call score of the fitted dose curve at least 0.9, where 1 is the maximum; inactive = score below 0.9.

Experiment [1] deals with Oxysterols receptor LXR-beta (Homo sapiens) (UniProt P55055). Put plainly: ATG_LXRb_TRANS: Attagene TRANS-FACTORIAL HepG2 Assay for human Liver X Receptor beta (LXRb) (AID 2282981; active = hit-call score of the fitted dose curve at least 0.9, where 1 is the maximum). The note with it: HepG2 Attagene TRANS GAL4-LXRb reporter, mRNA. The essentials: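 Readout: fluorescent reporter mRNA fragments resolved by capillary electrophoresis after RT-PCR. System: transiently transfected human HepG2, exogenous LXRb-Gal4 chimera driving GAL4-UAS reporter, 24 h dosing. Activity fitted upward against DMSO baseline.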

A short description of experiment [2]: ATG_M_06_TRANS: Attagene TRANS-FACTORIAL HepG2 Assay for M06 Transcription Factor (Internal Marker) (AID 2282983; active = hit-call score of the fitted dose curve at least 0.9, where 1 is the maximum;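 note: reporter transcript level by RT-PCR then capillary electrophoresis fluorescence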). The note with it: HepG2 Attagene TRANS M06 internal marker reporter. The method, boiled down:
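mRNA levels of a reporter transcript, quantified as FAM fluorescence on capillary electrophoresis, served as readout. HepG2 cells expressing exogenous GAL4-chimera reporter constructs were exposed for 24 h. Gain of signal over DMSO was evaluated.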

A short description of experiment [3]: ATG_M_32_TRANS: Attagene TRANS-FACTORIAL HepG2 Assay for M32 Transcription Factor (Internal Marker) (AID 2282984; active = hit-call score of the fitted dose curve at least 0.9, where 1 is the maximum;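 note: transcript level of a background control reporter unit measured by RT-PCR and capillary electrophoresis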). The note with it: HepG2 Attagene TRANS M32 internal marker reporter. The essentials:
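Read-out: fluorescent reporter cDNA fragments resolved by capillary electrophoresis after RT-PCR of total RNA. Transfected HepG2 cells were exposed to chemical for 24 h. Activity scored in the positive direction relative to DMSO.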

Experiment [4] concerns the target Nuclear receptor subfamily 4 group A member 2 (Homo sapiens) (UniProt P43354). Put plainly: ATG_NURR1_TRANS: Attagene TRANS-FACTORIAL HepG2 Assay for human Nuclear Receptor Related Protein 1 (NURR1) (AID 2282985; active = hit-call score of the fitted dose curve at least 0.9, where 1 is the maximum). The note with it: HepG2 Attagene TRANS reporter, mRNA readout. The method, boiled down: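 Read-out: reporter mRNA induction by RT-PCR plus capillary electrophoresis with fluorescence detection, after 24 h dosing of transfected HepG2 cells. Exogenous NR-Gal4 chimera activity drives GAL4-UAS reporter; activity fitted upward versus DMSO.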

Experiment [5] deals with Transcriptional activator Myb (Homo sapiens) (UniProt P10242). Put plainly: ATG_Myb_CIS: Attagene CIS-FACTORIAL HepG2 Assay for human Myeloblastosis (Myb) Proto-Oncogene Transcription Factor (AID 2282986). As to conditions: HepG2 Attagene CIS-FACTORIAL Myb reporter transcription; actives raise or lower the signal. The method, boiled down:
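Using HepG2 liver cells bearing transiently transfected cis-promoter reporter constructs, the assay measures induction or loss of reporter mRNA after 24 hours of dosing. Detection used fluorescently labeled RT-PCR products separated by capillary electrophoresis.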

Experiment [6] has as its target Nuclear respiratory factor 1 (Homo sapiens) (UniProt Q16656). Put plainly: ATG_NRF1_CIS: Attagene CIS-FACTORIAL HepG2 Assay for human Nuclear Respiratory Factor 1 (NRF1) Orphan Gene (AID 2282987). As to conditions: HepG2 NRF1 cis-element reporter, Attagene multiplex; actives raise or lower the signal. The method, boiled down: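 Reporter mRNA induction or loss in HepG2 cells after 24 h dosing; cis-regulated reporter constructs report endogenous transcription-factor activity. Quantified by RT-PCR/capillary electrophoresis fluorescence, DMSO-referenced.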

Experiment [7] addresses Myc proto-oncogene protein (Homo sapiens) (UniProt P01106). Put plainly: ATG_Myc_CIS: Attagene CIS-FACTORIAL HepG2 Assay for human Myelocytomatosis (Myc) Proto-Oncogene Transcription Factor (AID 2282990). The note with it: HepG2, Attagene cis-reporter transcription factor activity; actives raise or lower the signal. The essentials: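 Transiently transfected HepG2 cells bearing cis-promoter reporter units for endogenous transcription factors; 24 h exposure. Reporter mRNA measured by RT-PCR, 6-FAM primer extension, HpaI cut and capillary electrophoresis; bidirectional fit relative to DMSO.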

Experiment [8] in a line: ATG_NF_kB_CIS: Attagene CIS-FACTORIAL HepG2 Assay for human Nuclear Factor Kappa B (NF-kB) (AID 2282991). The note with it: HepG2 Attagene cis-factorial NF-kB reporter mRNA; actives raise or lower the signal. The essentials:
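DMSO served as negative control and baseline for bidirectional curve fitting. Transiently transfected HepG2 cells were dosed for 24 h, then reporter transcripts were measured by RT-PCR with capillary electrophoresis detection.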

A short description of experiment [9]: ATG_NRF2_ARE_CIS: Attagene CIS-FACTORIAL HepG2 Assay for human Nuclear Factor Erythroid 2 Related Factor 2 (NFR2) response to Antioxidant Response Elements (ARE) (AID 2282992).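 For AC50: reporter mRNA level measured by RT-PCR and capillary electrophoresis fluorescence.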 As to conditions: HepG2 Attagene ARE/NRF2 reporter, transcription factor activity; actives raise or lower the signal. The method, boiled down: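 Fluorescence intensity of reporter-specific cDNA fragments, separated by capillary electrophoresis, reflects mRNA induction in transfected HepG2 cells at 24 h. Activity is fitted bidirectionally, DMSO serving as baseline.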

Experiment [10] can be described thus: ATG_Oct_MLP_CIS: Attagene CIS-FACTORIAL HepG2 Assay for human Octamer-Binding Transcription Factor (Oct) (AID 2282993). As to conditions: HepG2 Attagene cis-factorial Oct reporter, mRNA; actives raise or lower the signal. The essentials: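 HepG2 cells transiently transfected with cis-promoter-driven multiplexed reporter transcription units, dosed for 24 h. Reporter mRNA quantified by RT-PCR, fluorescent labelling, HpaI digestion and capillary electrophoresis; bidirectional fits versus DMSO baseline.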

Experiment [11] deals with Cellular tumor antigen p53 (Homo sapiens) (UniProt P04637). Put plainly: ATG_p53_CIS: Attagene CIS-FACTORIAL HepG2 Assay for human p53 Transcription Factor (AID 2282994). As to conditions: HepG2 p53 cis-element reporter, Attagene mRNA; actives raise or lower the signal. The method, boiled down: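 Transiently transfected HepG2 (multiple cis reporter transcription units); exposure 24 h; reporter RNA via RT-PCR, 6-FAM extension, 2 h HpaI digest at 37 C, CE detection; DMSO baseline.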

A short description of experiment [12]: BSK_3C_TissueFactor: BioMAP Diversity Plus: 3C Assay for Tissue Factor Biomarker Activity (AID 2282997). The note with it: BioMAP 3C HUVEC, tissue factor biomarker readout; actives raise or lower the signal. The essentials:
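Tissue Factor measured by ELISA, 24 h after treatment of primary HUVEC in the BioMAP 3C setting.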

Experiment [13] in a line: BSK_3C_uPAR: BioMAP Diversity Plus: 3C Assay for Urokinase-type plasminogen activator receptor (uPAR) Biomarker Activity (AID 2282998). As to conditions: BioMAP 3C HUVEC, uPAR biomarker ELISA; actives raise or lower the signal. The method, boiled down: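 Human umbilical vein endothelial primary cells were exposed to test chemical for 24 h. Cell-surface uPAR was then quantified by ELISA, and responses were fitted bidirectionally against DMSO as negative control and baseline.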
In general terms: ELISA stands for enzyme-linked immunosorbent assay.

Experiment [14] in a line: BSK_3C_VCAM1: BioMAP Diversity Plus: 3C Assay for Vascular cell adhesion molecule 1 (VCAM1) Biomarker Activity (AID 2282999). As to conditions: BioMAP 3C HUVEC, VCAM1 ELISA, cytokine-stimulated; actives raise or lower the signal. The method, boiled down:
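HUVEC primary cells, 24 h compound exposure; VCAM-1 by ELISA; gain/loss of signal fitted bidirectionally vs DMSO baseline.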

Experiment [15] in a line: BSK_4H_Eotaxin3: BioMAP Diversity Plus: 4H Assay for Eotaxin 3 Biomarker Activity (AID 2283000).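 For outcome: CCL26 protein level quantified by ELISA in parallel with SRB cytotoxicity check.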 The note with it: primary human endothelial cells (HUVEC); actives raise or lower the signal. The essentials:
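Eotaxin-3 (CCL26) levels were measured by ELISA in HUVEC primary cultures 24 h post-dosing. Gain or loss of signal was fitted in both directions, with DMSO serving as baseline and negative control.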

Experiment [16] deals with Oxysterols receptor LXR-alpha (Homo sapiens) (UniProt Q13133). Put plainly: ATG_LXRa_TRANS: Attagene TRANS-FACTORIAL HepG2 Assay for human Liver X Receptor alpha (LXRa) (AID 2282980; active = hit-call score of the fitted dose curve at least 0.9, where 1 is the maximum). As to conditions: HepG2 Attagene TRANS reporter, LXRa transactivation. The essentials:
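HepG2 cells transiently transfected with GAL4-UAS reporter units for chimeric NR-Gal4 proteins, exposed to chemicals for 24 h. Reporter mRNA quantified by RT-PCR and capillary electrophoresis; gain of signal fitted relative to DMSO.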

The target of experiment [17] is Hepatocyte nuclear factor 4-alpha (Homo sapiens) (UniProt P41235). Description: ATG_HNF4a_TRANS: Attagene TRANS-FACTORIAL HepG2 Assay for human Hepatocyte Nuclear Factor 4 alpha (HNF4a) (AID 2282982; active = hit-call score of the fitted dose curve at least 0.9, where 1 is the maximum). As to conditions: HepG2 HNF4a transactivation reporter, mRNA readout. The essentials:
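Transient MRTU transfection of HepG2, 24 h dosing. Readout: reporter mRNA via RT-PCR + capillary electrophoresis, fluorescence; activity fit upward relative to DMSO control.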

Experiment [18] in a line: ATG_NFI_CIS: Attagene CIS-FACTORIAL HepG2 Assay for human Nuclear Factor I (NFI) (AID 2282989). As to conditions: HepG2 cis-regulatory reporter, NFI response element transcription; actives raise or lower the signal. The method, boiled down: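 HepG2 cells transiently transfected with cis-element-driven multiplexed reporter transcription units, dosed for 24 h. Reporter mRNA quantified by RT-PCR, fluorescent labelling, HpaI digestion and capillary electrophoresis; bidirectional fit versus DMSO baseline.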

The target of experiment [19] is Bile acid receptor (Homo sapiens) (UniProt Q96RI1). Description: ATG_FXR_TRANS: Attagene TRANS-FACTORIAL HepG2 Assay for Farnesoid X Receptor (FXR) (AID 2282979; active = hit-call score of the fitted dose curve at least 0.9, where 1 is the maximum;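 note: hits raise reporter mRNA above DMSO so AC50 marks FXR activation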). As to conditions: HepG2 Attagene TRANS FXR-GAL4 reporter transcription. The method, boiled down: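 HepG2 cells were transiently transfected with GAL4-UAS reporters driven by chimeric NR-Gal4 proteins and dosed for 24 h. Reporter mRNA was quantified by RT-PCR, fluorescent labelling, HpaI digestion and capillary electrophoresis, with gain of signal scored versus DMSO.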
Bile acid receptor (Homo sapiens), sequence (Q96RI1 whole entry, looked up, the tested form may be a part): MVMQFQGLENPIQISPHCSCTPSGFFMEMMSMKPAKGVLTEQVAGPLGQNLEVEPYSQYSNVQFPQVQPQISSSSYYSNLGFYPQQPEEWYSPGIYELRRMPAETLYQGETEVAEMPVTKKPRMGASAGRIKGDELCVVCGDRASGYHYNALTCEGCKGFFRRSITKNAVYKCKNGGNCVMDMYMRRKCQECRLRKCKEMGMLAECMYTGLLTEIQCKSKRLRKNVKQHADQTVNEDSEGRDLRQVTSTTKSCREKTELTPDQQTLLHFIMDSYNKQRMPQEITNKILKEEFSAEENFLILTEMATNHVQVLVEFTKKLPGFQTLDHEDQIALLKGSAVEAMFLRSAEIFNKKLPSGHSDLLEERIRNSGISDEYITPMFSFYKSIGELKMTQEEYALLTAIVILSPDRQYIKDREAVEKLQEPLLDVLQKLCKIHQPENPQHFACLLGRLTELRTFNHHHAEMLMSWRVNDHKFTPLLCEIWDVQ

Nuclear receptor subfamily 4 group A member 2 (Homo sapiens), sequence (P43354 whole entry, looked up, the tested form may be a part): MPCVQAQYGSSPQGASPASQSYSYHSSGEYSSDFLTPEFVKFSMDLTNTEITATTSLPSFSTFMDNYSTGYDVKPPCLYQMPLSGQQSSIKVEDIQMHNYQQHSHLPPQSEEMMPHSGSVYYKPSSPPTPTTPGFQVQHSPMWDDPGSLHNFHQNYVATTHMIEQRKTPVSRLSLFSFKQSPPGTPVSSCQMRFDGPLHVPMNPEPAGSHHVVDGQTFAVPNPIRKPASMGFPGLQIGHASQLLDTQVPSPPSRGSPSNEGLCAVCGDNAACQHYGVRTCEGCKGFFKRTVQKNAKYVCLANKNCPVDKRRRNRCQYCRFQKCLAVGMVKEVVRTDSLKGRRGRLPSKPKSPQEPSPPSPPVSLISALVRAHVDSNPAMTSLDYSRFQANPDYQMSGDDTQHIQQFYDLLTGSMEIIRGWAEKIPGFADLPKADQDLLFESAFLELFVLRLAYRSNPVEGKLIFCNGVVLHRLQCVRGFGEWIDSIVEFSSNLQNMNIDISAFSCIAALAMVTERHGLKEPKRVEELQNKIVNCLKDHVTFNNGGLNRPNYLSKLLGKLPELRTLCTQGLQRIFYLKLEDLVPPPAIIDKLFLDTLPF
Hepatocyte nuclear factor 4-alpha (Homo sapiens), sequence (P41235 whole entry, looked up): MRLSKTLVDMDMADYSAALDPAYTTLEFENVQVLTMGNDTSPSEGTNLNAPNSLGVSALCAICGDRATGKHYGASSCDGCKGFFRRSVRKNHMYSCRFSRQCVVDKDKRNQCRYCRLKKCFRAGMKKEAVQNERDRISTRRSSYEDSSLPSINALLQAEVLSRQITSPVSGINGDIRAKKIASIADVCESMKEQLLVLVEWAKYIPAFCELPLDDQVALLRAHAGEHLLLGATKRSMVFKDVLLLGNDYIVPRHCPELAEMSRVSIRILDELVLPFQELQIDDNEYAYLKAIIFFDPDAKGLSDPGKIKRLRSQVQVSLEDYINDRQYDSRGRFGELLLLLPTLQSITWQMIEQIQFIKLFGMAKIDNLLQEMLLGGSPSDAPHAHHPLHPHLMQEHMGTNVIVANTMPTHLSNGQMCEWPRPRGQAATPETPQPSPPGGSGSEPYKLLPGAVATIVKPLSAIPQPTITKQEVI
Transcriptional activator Myb (Homo sapiens), sequence (P10242 whole entry, looked up): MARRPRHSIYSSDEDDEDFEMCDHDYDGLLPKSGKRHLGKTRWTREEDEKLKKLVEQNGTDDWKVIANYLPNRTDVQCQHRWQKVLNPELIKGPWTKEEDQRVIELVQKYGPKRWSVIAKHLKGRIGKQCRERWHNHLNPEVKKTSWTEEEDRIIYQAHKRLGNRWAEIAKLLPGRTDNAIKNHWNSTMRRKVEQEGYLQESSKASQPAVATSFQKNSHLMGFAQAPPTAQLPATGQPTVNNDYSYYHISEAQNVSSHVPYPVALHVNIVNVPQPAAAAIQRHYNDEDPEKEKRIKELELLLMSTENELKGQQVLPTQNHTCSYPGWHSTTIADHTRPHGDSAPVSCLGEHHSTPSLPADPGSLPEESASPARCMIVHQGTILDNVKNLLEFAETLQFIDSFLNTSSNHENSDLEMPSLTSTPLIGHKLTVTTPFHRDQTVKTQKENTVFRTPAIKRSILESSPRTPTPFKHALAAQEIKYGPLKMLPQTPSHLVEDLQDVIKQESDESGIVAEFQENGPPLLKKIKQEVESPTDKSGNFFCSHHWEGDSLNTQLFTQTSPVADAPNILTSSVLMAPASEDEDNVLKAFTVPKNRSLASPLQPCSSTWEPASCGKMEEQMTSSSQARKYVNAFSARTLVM
Oxysterols receptor LXR-alpha (Homo sapiens), sequence (Q13133 whole entry, looked up, the tested form may be a part): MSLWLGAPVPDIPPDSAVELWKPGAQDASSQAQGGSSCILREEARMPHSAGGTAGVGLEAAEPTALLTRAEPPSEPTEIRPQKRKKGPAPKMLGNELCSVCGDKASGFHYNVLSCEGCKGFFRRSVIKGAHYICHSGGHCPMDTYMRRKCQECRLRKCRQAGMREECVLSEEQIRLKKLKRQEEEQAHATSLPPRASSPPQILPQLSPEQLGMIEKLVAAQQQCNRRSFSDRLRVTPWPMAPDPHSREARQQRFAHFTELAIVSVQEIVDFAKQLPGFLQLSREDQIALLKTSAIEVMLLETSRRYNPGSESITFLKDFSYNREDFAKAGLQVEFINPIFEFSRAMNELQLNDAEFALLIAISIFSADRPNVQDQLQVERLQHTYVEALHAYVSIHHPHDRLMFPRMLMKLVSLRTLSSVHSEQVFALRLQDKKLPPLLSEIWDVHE
Myc proto-oncogene protein (Homo sapiens), sequence (P01106 whole entry, looked up): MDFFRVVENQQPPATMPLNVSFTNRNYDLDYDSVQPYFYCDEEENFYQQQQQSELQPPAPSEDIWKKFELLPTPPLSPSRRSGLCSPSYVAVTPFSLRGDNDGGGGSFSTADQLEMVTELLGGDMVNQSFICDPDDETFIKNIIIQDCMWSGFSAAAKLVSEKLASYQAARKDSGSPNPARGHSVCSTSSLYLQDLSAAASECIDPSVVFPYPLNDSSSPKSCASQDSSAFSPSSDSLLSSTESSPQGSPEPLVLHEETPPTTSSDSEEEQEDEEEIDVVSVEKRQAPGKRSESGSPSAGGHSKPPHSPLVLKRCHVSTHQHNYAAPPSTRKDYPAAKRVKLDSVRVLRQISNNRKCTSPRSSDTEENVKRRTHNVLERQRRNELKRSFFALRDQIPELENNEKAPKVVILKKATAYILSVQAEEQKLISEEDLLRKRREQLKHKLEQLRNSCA
Nuclear respiratory factor 1 (Homo sapiens), sequence (Q16656 whole entry, looked up): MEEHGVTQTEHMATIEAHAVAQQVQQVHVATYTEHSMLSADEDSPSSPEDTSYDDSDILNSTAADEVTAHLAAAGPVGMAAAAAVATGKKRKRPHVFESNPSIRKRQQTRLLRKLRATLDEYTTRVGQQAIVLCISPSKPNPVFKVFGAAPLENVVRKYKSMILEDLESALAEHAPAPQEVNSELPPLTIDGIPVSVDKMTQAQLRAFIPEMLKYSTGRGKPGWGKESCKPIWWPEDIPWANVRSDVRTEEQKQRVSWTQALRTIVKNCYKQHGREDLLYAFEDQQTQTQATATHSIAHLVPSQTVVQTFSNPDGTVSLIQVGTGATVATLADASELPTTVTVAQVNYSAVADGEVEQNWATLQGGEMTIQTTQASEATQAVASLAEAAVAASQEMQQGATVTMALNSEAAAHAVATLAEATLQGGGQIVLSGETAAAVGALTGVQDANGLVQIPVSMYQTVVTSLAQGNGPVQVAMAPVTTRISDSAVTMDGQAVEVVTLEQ
Cellular tumor antigen p53 (Homo sapiens), sequence (P04637 whole entry, looked up): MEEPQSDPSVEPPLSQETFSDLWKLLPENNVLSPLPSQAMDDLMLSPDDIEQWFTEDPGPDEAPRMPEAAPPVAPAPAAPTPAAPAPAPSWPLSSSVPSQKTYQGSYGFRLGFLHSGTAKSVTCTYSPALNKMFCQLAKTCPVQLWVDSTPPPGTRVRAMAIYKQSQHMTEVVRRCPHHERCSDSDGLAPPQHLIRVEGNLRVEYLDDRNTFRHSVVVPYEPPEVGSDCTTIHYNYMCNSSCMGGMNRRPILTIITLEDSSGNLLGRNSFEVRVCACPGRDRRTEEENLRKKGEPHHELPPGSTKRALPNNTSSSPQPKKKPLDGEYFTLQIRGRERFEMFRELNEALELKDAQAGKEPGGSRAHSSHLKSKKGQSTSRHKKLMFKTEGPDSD
Oxysterols receptor LXR-beta (Homo sapiens), sequence (P55055 whole entry, looked up, the tested form may be a part): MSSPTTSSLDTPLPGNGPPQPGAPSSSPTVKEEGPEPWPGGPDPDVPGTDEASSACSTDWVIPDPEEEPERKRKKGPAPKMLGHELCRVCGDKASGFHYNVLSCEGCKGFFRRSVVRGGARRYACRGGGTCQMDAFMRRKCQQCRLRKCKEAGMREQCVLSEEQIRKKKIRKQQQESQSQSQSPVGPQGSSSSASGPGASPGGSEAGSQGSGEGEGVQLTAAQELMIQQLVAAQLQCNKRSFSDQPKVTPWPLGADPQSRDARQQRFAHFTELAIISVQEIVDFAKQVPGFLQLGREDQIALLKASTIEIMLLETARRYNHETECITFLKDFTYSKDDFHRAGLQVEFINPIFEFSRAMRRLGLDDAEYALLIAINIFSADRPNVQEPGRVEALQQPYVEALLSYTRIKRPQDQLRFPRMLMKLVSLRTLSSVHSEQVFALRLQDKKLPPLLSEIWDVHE

For orientation: AC50 means the midpoint of the concentration-response curve, whichever way the signal moves. As for `c1ccc2ccccc2c1`, the result in experiment [1], in experiment [2], in experiment [3], in experiment [4], in experiment [5] and in experiment [6] was inactive. The compound was classed as inactive in experiment [7], in experiment [8], in [9], in [10], in experiment [11] and in experiment [12]. In addition, the outcome in experiment [13], in experiment [14] and in experiment [15] was inactive. In addition, the AC50 in experiment [6] is 100 µM (active).

On to `NCc1cccc(C2CCN(C(=O)c3ccc(C#Cc4ccccc4F)o3)CC2)c1`, for which the AC50 is 8.2 µM (active) in experiment [16]; 18.3 µM (active) in [8]; 1.76 µM (active) in experiment [9]; 15.5 µM (active) in experiment [10]; 15.6 µM (active) in experiment [12]; 7.38 µM (active) in experiment [13]. Besides, the AC50 in experiment [14] and in [15] was 15.8 µM (active) in each case. The call in [17], in experiment [2], in [3], in experiment [4], in [5] and in experiment [6] was inactive. In addition, the outcome in experiment [18], in experiment [7] and in [11] was inactive.

For the compound `CC1=CC(=O)/C(=C(/C)O)C(=O)O1`, the call in [16], in experiment [17], in experiment [2], in experiment [5], in experiment [6] and in experiment [18] was inactive. Besides, the call in experiment [7], in experiment [9], in experiment [10], in [11], in experiment [12] and in [13] was inactive. The result in experiment [14] and in experiment [15] was inactive.

For `CC(=O)N1CCN(c2ccc(OC[C@H]3CO[C@](Cn4ccnc4)(c4ccc(Cl)cc4Cl)O3)cc2)CC1`, the call in experiment [19], in [3], in experiment [5], in experiment [6], in experiment [18] and in [7] was inactive. For the same compound, the call in experiment [8], in [11] and in experiment [14] was inactive. In addition, the half-maximal activity concentration (AC50) in [4] was 43.7 µM (active); in experiment [9] it was 24 µM (active); in experiment [10] it was 9.69 µM (active); in experiment [12], 31.1 µM (active); in [13], 29.8 µM (active); in experiment [15], 33.7 µM (active).

On to `Oc1ccc2ccccc2c1`, for which the call in [16], in experiment [17], in experiment [2], in experiment [3], in experiment [5] and in [6] was inactive. Moreover, the call in [18], in experiment [7], in [8], in [10], in [11] and in [12] was inactive. Besides, the outcome in [13] and in [14] was inactive. Also, the AC50 was 15.5 µM (active) and 5.76 µM (active) in [9]; 180 µM (active) in [11]; 15.7 µM (active) in experiment [15].

Regarding `CC[C@@H]1C[C@H](N(Cc2cc(C(F)(F)F)cc(C(F)(F)F)c2)C(C)=O)c2cc(C(F)(F)F)ccc2N1C(=O)OC(C)C`, the compound was called inactive in experiment [16], in experiment [17], in [2], in [3], in experiment [5] and in experiment [6]. Further, the outcome in [18], in [7], in experiment [8], in [9], in experiment [10] and in experiment [11] was inactive. Further, the result in [12], in experiment [13], in experiment [14] and in experiment [15] was inactive.

The values are drawn from PubChem BioAssay (EPA / NIEHS).
